Test systems include DU-145 prostate; K-562 leukemia; MALME-3M melanoma; MDA-MB-231 breast; RXF 393 renal; SF-268 CNS; SF-295 CNS; SF-539 CNS; UACC-257 melanoma; M14 melanoma.
Common to all, as to assay: NCI-60 one-dose screen, 48 h (100 = growth as untreated, 0 = no growth, -100 = all killed)
What all share (conditions): 10 µM unless noted

The panel holds about 83,000 compounds, 20% with a hit somewhere; the sample as a whole holds those more often.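 Percent growth is the endpoint: 0 to 100 indicates growth inhibition (40 means 60% inhibition), 0 means no net growth, and negative values indicate cell death.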 Values without a mark were called inactive. Active and inactive are the calls of the source. The calls were made as follows: active = growth percent below 10; inactive = the rest.

As for `c1ccc(-c2n(Cc3ccc4ccccc4c3)cc[n+]2Cc2ccc3ccccc3c2)cc1`, the growth in the test with DU-145 prostate is 4.64% (active); in the test on K-562 leukemia, -36.7% (active); in the test on MALME-3M melanoma, -67.8% (active); in the test with MDA-MB-231 breast it was -82.7% (active); with RXF 393 renal it was -84.7% (active); in the test with SF-268 CNS it was -58.2% (active). The growth was -51% (active) in the test on SF-295 CNS, -34.7% (active) in the test with SF-539 CNS, -57.1% (active) with UACC-257 melanoma and -60.5% (active) in the test with M14 melanoma.

For `CCSc1nc(-c2cccs2)n2nc(-c3ccco3)cc2n1`, the growth in the test on DU-145 prostate was 113%; in the test with K-562 leukemia it was 100%; in the test on MALME-3M melanoma, 107%; with MDA-MB-231 breast, 91.6%; in the test with RXF 393 renal it was 107%; in the test with SF-268 CNS, 102%. Besides, the growth in the test with SF-295 CNS was 99.4%; with SF-539 CNS it was 100%; in the test with UACC-257 melanoma it was 103%; in the test with M14 melanoma, 109%.

Turning to `O=C(Nc1nc2c(C(F)(F)F)cccc2s1)c1cc(Cl)ccc1O`, the growth with DU-145 prostate was 23%; in the test with K-562 leukemia it was 5.1% (active); in the test on MALME-3M melanoma, -24.8% (active); in the test on MDA-MB-231 breast it was -13.2% (active); in the test on RXF 393 renal, -5.36% (active); in the test on SF-268 CNS, 21.2%. Also, the growth in the test on SF-295 CNS is -21.2% (active); with SF-539 CNS it was 15%; with UACC-257 melanoma, -23.7% (active); with M14 melanoma it was 8.01% (active).

With `CCOc1cc(/C=C/C(=O)CC(=O)/C=C/c2ccc(OC(=O)CNc3nc4ccc(OC)cc4s3)c(OCC)c2)ccc1OC(=O)CNc1nc2ccc(OC)cc2s1`, the growth is 15.5% in the test with DU-145 prostate; 2.04% (active) in the test with K-562 leukemia; 94.4% with MALME-3M melanoma; 64.5% in the test on MDA-MB-231 breast; -29.9% (active) in the test on RXF 393 renal; 26% in the test on SF-268 CNS. The growth in the test on SF-295 CNS was 63.5%; in the test with SF-539 CNS it was 3.65% (active); in the test with UACC-257 melanoma, 67.6%; in the test with M14 melanoma it was 21.1%.

Consider `CC1=C([Se]CC(OC(=O)[C@@H](CSSC(C)(C)C)NC(=O)C(C)(C)C)C(=O)NCCCCCC(=O)OCc2ccccc2)C(=O)c2ccccc2C1=O` (stereo not given in full), for which the growth with DU-145 prostate is 13.3%; in the test with K-562 leukemia it was 7.91% (active); in the test with MALME-3M melanoma, -39.1% (active); in the test with MDA-MB-231 breast, -15.3% (active); with RXF 393 renal it was -33.5% (active); with SF-268 CNS, 7.11% (active). For the same compound, the growth was -27.8% (active) with SF-295 CNS, -69.4% (active) in the test on SF-539 CNS, -20.8% (active) in the test with UACC-257 melanoma and -32.5% (active) in the test on M14 melanoma.

For the compound `O=C(NCCNC(=O)Oc1cccc2ccccc12)Oc1cccc2ccccc12`, the growth with DU-145 prostate is 112%; in the test on K-562 leukemia it was 102%; in the test on MALME-3M melanoma, 141%; with MDA-MB-231 breast, 68.8%; with RXF 393 renal, 104%; with SF-268 CNS, 83.9%. The growth in the test with SF-295 CNS is 111%; with SF-539 CNS, 101%; in the test on UACC-257 melanoma it was 88.3%; with M14 melanoma, 107%.

For `COc1cccc2c1C(=O)c1c(O)c3c(c(O)c1C2=O)C[C@@](O)(C(C)=O)C[C@@H]3O[C@H]1C[C@H](N)[C@H](O)[C@H](C)O1`, the growth was 1.62% (active) in the test with DU-145 prostate; -4.44% (active) in the test on K-562 leukemia; -70.7% (active) in the test with MALME-3M melanoma; -14.6% (active) in the test on MDA-MB-231 breast; -65.1% (active) with RXF 393 renal; -43.8% (active) in the test with SF-268 CNS. Further, the growth in the test with SF-295 CNS is -30.8% (active); in the test with SF-539 CNS, -43.1% (active); in the test on UACC-257 melanoma, -47.3% (active); in the test with M14 melanoma, -86.5% (active).

Consider `C=C1CC[C@@H]2[C@](C)(COC(C)=O)[C@H](OC(C)=O)CC[C@@]2(C)[C@@H]1CC(NCc1ccccc1)C1=CCOC1=O` (stereo not given in full), for which the growth was 67.2% in the test with DU-145 prostate; 24.7% in the test with K-562 leukemia; 77.1% in the test with MALME-3M melanoma; 64.7% in the test on MDA-MB-231 breast; 74.3% with RXF 393 renal; 62.1% with SF-268 CNS. Besides, the growth in the test on SF-295 CNS is 63.9%; with SF-539 CNS it was 79.5%; in the test with UACC-257 melanoma it was 32.8%; with M14 melanoma it was 42.1%.

Regarding `C=C1CCC2C(C)(COC(=O)CC)C(OC(=O)CC)CCC2(C)C1C/C=C1/C(=O)OCC1OC(=O)CC` (stereo not given), the growth is 28.9% in the test with DU-145 prostate; 2.81% (active) in the test with K-562 leukemia; 2.98% (active) with MALME-3M melanoma; -29.6% (active) with MDA-MB-231 breast; -97.5% (active) with RXF 393 renal; 39.4% in the test with SF-268 CNS. Also, the growth was 56.7% in the test on SF-295 CNS, -64.3% (active) in the test on SF-539 CNS, 0.936% (active) with UACC-257 melanoma and -76.8% (active) in the test with M14 melanoma.

Regarding `CN[C@@H]1C(OC2[C@H](O[C@H]3[C@H](O)[C@@H](O)[C@H](N=C(N)N)[C@@H](O)[C@@H]3N=C(N)N)OC(C)[C@]2(O)CO)OC(CO)C(O)C1O` (stereo not given in full), the growth in the test with DU-145 prostate is 109%; in the test on K-562 leukemia, 113%; in the test on MALME-3M melanoma it was 106%; in the test on MDA-MB-231 breast, 104%; in the test on RXF 393 renal it was 114%; in the test on SF-268 CNS, 118%. Also, the growth is 103% in the test on SF-295 CNS, 109% with SF-539 CNS, 107% with UACC-257 melanoma and 112% in the test with M14 melanoma.

Turning to `Cc1ccc(N/N=C(/C(=O)c2ccc(Cl)cc2)c2nc(C)cc(=O)[nH]2)cc1`, the growth in the test with DU-145 prostate was 102%; with K-562 leukemia it was 91.7%; in the test on MALME-3M melanoma it was 126%; in the test with MDA-MB-231 breast it was 95.9%; with RXF 393 renal it was 40.7%; in the test on SF-268 CNS, 107%. The growth was 90% in the test on SF-295 CNS, 85.3% in the test with SF-539 CNS, 105% in the test with UACC-257 melanoma and 82.7% in the test with M14 melanoma.

For the compound `CC(=O)N1N=C(c2ccc(Nc3nc(NCCO)nc(NCCO)n3)cc2)CC1c1ccc(Cl)cc1` (stereo not given), the growth in the test on DU-145 prostate is 98.6%; in the test with K-562 leukemia, 119%; in the test on MALME-3M melanoma, 91%; in the test on MDA-MB-231 breast, 92.5%; with RXF 393 renal, 108%; in the test on SF-268 CNS, 100%. For the same compound, the growth in the test on SF-295 CNS is 96.6%; with SF-539 CNS it was 90.2%; in the test on UACC-257 melanoma, 91.8%; with M14 melanoma, 98.9%.

In the case of `Nc1nc(Nc2ccccc2SSc2ccccc2Nc2nc(N)nc(-c3ccc(I)cc3)n2)nc(-c2ccc(I)cc2)n1`, the growth in the test with DU-145 prostate is 66%; in the test on K-562 leukemia it was 68.7%; in the test on MALME-3M melanoma it was 103%; with MDA-MB-231 breast it was 55%; in the test on RXF 393 renal, 88.2%; with SF-268 CNS it was 43%. The growth in the test on SF-295 CNS is 47.6%; with SF-539 CNS, 89.2%; in the test with UACC-257 melanoma, 110%; with M14 melanoma, 77.2%.

(Values after PubChem BioAssay (NCI).)
